Screens from PubChem BioAssay.
Cav32 inh = Cav3.2 calcium influx blockers – cell-based, Fluo-4 calcium fluorescence, FDSS, MLSMR library, primary screen; Voltage-dependent T-type calcium channel subunit alpha-1H (Homo sapiens), O95180; Cav3.2-expressing cells; hits give low values; B-score at 10 µM; 4% of 100,000 active;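 active means single-dose well whose peak fluorescence ratio is a statistical outlier from its plate by either plate-standardised score or position-corrected B-score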
CYP2C9 inhib = blockers of cytochrome P450 2C9 activity – biochemical, luminescence, ADME assay, primary screen; P11712; CYP2C9 Supersomes, luciferin-H conversion; inhibition, % at 5 µM; 20% of 96,000 active; AID 777, 2007;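 active means blocking of liver enzyme CYP2C9 beyond about 50% at 5 µM, limit read from the data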
CYP2C19 act = human CYP2C19 activators, primary screen, biochemical, luminescence. recombinant CYP2C19, luciferin-H EGE luminescence; hits give high values; 0 = fully inhibited enzyme, 1 = untreated enzyme. activation factor at 5 µM. 96,000 tested, under 10 active. AID 1025, 2008;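 active means activation factor of at least 2 at 5 µM in the primary screen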
CYP2C9 act = human CYP2C9 activators, primary screen, biochemical, luminescence. AID 1024, 2008. 1.4% of 96,000 active. activation factor at 5 µM. recombinant CYP2C9, luciferin-H conversion; hits give high values; factor 1 = untreated enzyme, 0 = blocked;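 active means activation factor of 2 or more for CYP2C9 at a 5 µM dose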
CYP2C19 inhib = blockers of cytochrome P450 2C19 activity – biochemical, luminescence, ADME assay, primary screen; P33261; CYP2C19 Supersomes, luciferin-H EGE luminescence, 30 min; inhibition, % at 5 µM; 21% of 96,000 active; AID 778, 2007;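 active means CYP2C19 inhibition above a set limit at 5 µM in the primary screen, cut at about 50% in these data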
Large screens that a line does not name were inactive. Only some compounds are listed: those with a hit (about 27% of all), similar ones and a draw of the others.

O=C(CNCCC1=CCCCC1)Nc1ccccc1N1CCCCC1	CYP2C9 inhib 86, CYP2C19 inhib 93
CCOCCCn1c(SCC(=O)NCc2ccco2)nc2c(sc3ccccc32)c1=O	CYP2C9 inhib 66
CC(C)C(=O)Nc1ccc(NC(=O)c2cccc(F)c2)cn1	none
COc1ccc2c(c1OC)C(=O)OC2CC(=O)c1ccc2c(c1)OCO2 (stereo not given)	CYP2C19 inhib 56
CC1(C)NC(=O)N(CCCOc2ccc(Br)cc2Cl)C1=O	CYP2C9 inhib 51, CYP2C19 inhib 92
Clc1ccc(Br)cc1-c1nc(-c2ccncc2)no1	CYP2C9 inhib 50, CYP2C19 inhib 89
COc1ccc(NC(=O)COC(=O)[C@@H]2CCCN2C(=O)c2cccs2)cc1	CYP2C9 inhib 60
Cc1cc(NC(=O)CSc2nc(C(C)C)nc3ccccc23)no1	none
O=C1CCCC2=C1C(c1ccsc1)CC(=O)N2c1ccccc1 (stereo not given)	none
CC(CCc1ccccc1)NC(=O)CSc1nccc(=O)[nH]1 (stereo not given)	none
CSc1nc(-c2ccco2)nn1C(=O)c1ccc(C)cc1	none
CSC(=NC1CCCCC1)NS(=O)(=O)c1ccccc1	CYP2C19 inhib 80
Cc1ccc(-n2nnnc2-c2cnoc2-c2cccc(F)c2)cc1	none (no result: CYP2C9 inhib, CYP2C19 act, CYP2C9 act, CYP2C19 inhib)
CCOC(=O)c1ccc(NC(=O)COc2ccc(S(=O)(=O)NC(C)(C)C)cc2)cc1	none (no result: CYP2C9 inhib, CYP2C19 act, CYP2C9 act, CYP2C19 inhib)
CCOC(=O)c1ccc2cccc(C)n2c1=O	CYP2C9 inhib 74.4, CYP2C19 inhib 87.5
COc1ccc([C@H]2[C@@H]3C=CCC[C@@]3(C)C(=O)N2Cc2ccccc2)cc1Cl	none (no result: CYP2C9 inhib, CYP2C19 act, CYP2C9 act, CYP2C19 inhib)
Cc1ccc(C)c2[nH]c(=O)c(C(c3nnnn3Cc3ccco3)N3CCc4ccccc4C3)cc12 (stereo not given)	CYP2C9 inhib 80.8, CYP2C19 inhib 95.3
COc1ccc(CCNS(=O)(=O)c2ccc(OC)cc2)cc1	CYP2C9 inhib 56.9, CYP2C19 inhib 65.4
Cc1ccc(OCc2ccoc2C(=O)O)cc1C	none
COc1ccccc1/C=C1\SC(=S)N(Nc2nc(C)cc(C)n2)C1=O	none
COc1ccc(-c2nc(C#N)c(NCC3CCCO3)o2)cc1OC (stereo not given)	CYP2C9 inhib 70.8, CYP2C19 inhib 67.1
Cn1cccc1C(=O)C(=O)Nc1ccc(Cl)cc1	none
COc1ccccc1Nc1nc(N)nc(CSCCO)n1	none
Nc1cc(=O)[nH]c(SCC(=O)N2CCc3ccccc3C2)n1	none
COc1ccc(OCC(=O)Nc2cc(-c3nn(C)c(=O)c4ccccc34)ccc2OC)cc1	none
O=C(Cc1cccs1)N1CCC(c2nc3c(nnn3Cc3ccccc3)c(=O)[nH]2)CC1	CYP2C9 inhib 97.0
CCCCOc1ccc(N(CC(=O)NC2CCCC2)C(=O)CCC(=O)Nc2ccccn2)cc1	none (no result: CYP2C9 inhib, CYP2C19 act, CYP2C9 act, CYP2C19 inhib)
O=S(=O)(NC12CC3CC(CC(C3)C1)C2)c1ccc(F)cc1	CYP2C9 inhib 83.4, CYP2C19 inhib 88.2
COc1ccc(S(=O)(=O)NCC(=O)N(CC(=O)NCC2CCCO2)c2cc(C)ccc2C)cc1 (stereo not given)	none
CCCn1c(NCc2cc(C)ccc2O)nc2ccccc21	Cav32 inh -7, CYP2C19 inhib 53
CCOCCCNC(=O)C(NC(=O)CNC(=O)c1ccccc1)c1ccccc1 (stereo not given)	none
c1nnc(NC2=NCCCCC2)s1	none
COc1cccc(/C=N/n2c(SC)nnc2-c2ccccc2)c1O	CYP2C9 inhib 54
C=CCn1c(C)cc(C(=O)CSc2nnc(NC(C)C)s2)c1C	CYP2C19 inhib 73
O=C(O)CNCC1COc2ccccc2O1 (stereo not given)	none
CN(C)c1ccc(-c2nnn(CC(=O)N3c4ccccc4CCc4ccccc43)n2)cc1	CYP2C9 inhib 76.7, CYP2C19 inhib 71.3
N#C[C@H]1C2OC2c2ccccc2N1C(=O)c1ccccc1 (stereo not given in full)	none (no result: CYP2C9 inhib, CYP2C19 act, CYP2C9 act, CYP2C19 inhib)
COc1nnc(-c2ccc(N3CCCCC3)c(NC(C)=O)c2)c2ccccc12	CYP2C9 inhib 66, CYP2C19 inhib 54
Cc1ccc(Cl)cc1N1CCN(C(=O)c2ccc(CN3CCOCC3)cc2)CC1	CYP2C9 inhib 67, CYP2C19 inhib 60
Cc1nnc(SC(=O)N2c3ccccc3Sc3ccccc32)s1	none
CCCc1ccc(Oc2cc(N3CCOCC3)nc(-c3ccccc3)n2)cc1	none (no result: CYP2C9 inhib, CYP2C19 act, CYP2C9 act, CYP2C19 inhib)
Cn1nnc2cc(NC(=O)NCc3ccc4c(c3)OCO4)ccc21	none
CC(Sc1nnc(-c2ccc(O)cc2)o1)C(=O)Nc1cccc2ccccc12 (stereo not given)	CYP2C19 inhib 72
O=C(Nc1nc(=S)ss1)c1c(F)cccc1F	CYP2C9 inhib 80
Cc1ccnc(NS(=O)(=O)c2ccc(NS(=O)(=O)c3ccccc3)cc2)n1	none (no result: CYP2C9 inhib, CYP2C19 act, CYP2C9 act, CYP2C19 inhib)
CCOc1ccc(S(=O)(=O)NCCCN2CCOCC2)c2ccccc12	CYP2C19 inhib 60.4
COC(=O)c1ccc2c(=O)n(Cc3ccco3)c(SCC(=O)Nc3ccccc3Cl)nc2c1	CYP2C9 inhib 88
CC1CCN(C(=O)CSc2nc3c(cnn3-c3ccc(Cl)cc3)c(=O)[nH]2)CC1	CYP2C9 inhib 55
CCCOc1ccc(S(=O)(=O)NCCCN2CCOCC2)c2ccccc12	CYP2C19 inhib 98.8
Cc1ccc(C(C(=O)NC(C)(C)C)N(C(=O)c2csnn2)C2CC2)cc1 (stereo not given)	none (no result: CYP2C9 inhib, CYP2C19 act, CYP2C9 act, CYP2C19 inhib)
CCCCNC(=O)c1c(CSc2ccccc2)noc1C(=O)NCc1ccccc1	none (no result: CYP2C9 inhib, CYP2C19 act, CYP2C9 act, CYP2C19 inhib)
Cc1[nH][nH]c(=O)c1C(c1ccc(-c2ccc(Cl)c(Cl)c2)o1)c1c(C)[nH][nH]c1=O	CYP2C19 inhib 59.0 (no result: Cav32 inh)
CC(=O)c1c(C(C)=O)c(C)n(C2CCCCC2)c1C	none (no result: CYP2C9 inhib, CYP2C19 act, CYP2C9 act, CYP2C19 inhib)
O=C(CCN1C(=O)c2ccccc2C1=O)N1CCC(c2ccccc2)C1 (stereo not given)	CYP2C19 inhib 72.3
CCOc1ccc(CCNC(=O)Cn2c(-c3nonc3N)nc3ccccc32)cc1OCC	CYP2C9 inhib 70
CC(C)(C)[C@]1(O)CCN2C[C@H]3c4ccccc4CCc4cccc(c43)[C@@H]2C1	none (no result: CYP2C9 inhib, CYP2C19 act, CYP2C9 act, CYP2C19 inhib)
O=C(CCSc1nc(-c2ccco2)cc(C(F)(F)F)n1)Nc1ccc2c(c1)OCO2	Cav32 inh -5.7, CYP2C9 inhib 60, CYP2C19 inhib 64
CCOC(=O)/N=C(/NC(=O)Nc1ccc(C(=O)OCC)cc1)OC	none
COc1cccc(C(=O)Cn2c(N3CCOCC3)nc3c2c(=O)n(C)c(=O)n3C)c1	none
Cc1oc(-c2ccc3c(c2)OCCO3)cc1C(=O)O	CYP2C9 inhib 72, CYP2C19 inhib 88
Cc1cc(=O)[nH]c(SCC(=O)Nc2ccc(Br)cc2)c1C#N	Cav32 inh -9.8, CYP2C9 inhib 93, CYP2C19 inhib 95
C(=N\c1nc2ccccc2[nH]1)/c1cccs1	Cav32 inh 3.1
N#CC1=C2SCN(Cc3ccco3)CN2C(=O)CC1c1c(F)cccc1Cl (stereo not given)	none
CC(C)Sc1nnc(Nc2ccccc2)s1	CYP2C9 inhib 59, CYP2C19 inhib 69
CCN(CC)S(=O)(=O)c1ccc(C(=O)OCC(=O)N2CCN(C(=O)c3ccco3)CC2)cc1	CYP2C9 inhib 96
N#Cc1sc(=O)[nH]c1Cl	none (no result: CYP2C9 inhib, CYP2C19 act, CYP2C9 act, CYP2C19 inhib)
CC(C)(C)NC(=O)C(c1ccsc1)N(CCc1ccccc1)C(=O)Cn1nnc2ccccc21 (stereo not given)	none
CC(=O)Nc1sc2c(c1CN1CCN(c3ccc(F)cc3)CC1)CCCC2	CYP2C19 inhib 86
Cc1ccc(S(=O)(=O)Nc2nncs2)cc1	none
